Data published in the supplement of paper PMC4466236.
Whole data set: some 33,000 sequences, median “E-score (dimensionless, -0.5 to 0.5)” near -0.058, cut for the highest 2% near 0.35. Only a selection was taken, and the highest values are over-represented in it overall.

Each sequence was assayed on MvaT (assay: PBM 8-mer E-score (mean of HK and ME arrays) (E-score (dimensionless, -0.5 to 0.5)); higher = stronger relative binding preference).
How it was run: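 Reported values are rank-based E-scores, taken as the mean of two universal arrays and parsed with a custom script. Each 8-mer score falls between -0.5 and 0.5. The arrays, ME and HK, were double-stranded 60-mers with a constant 25-mer primer region and a variable 35-mer region covering all 8-mers. They were probed, by an earlier protocol, with full-length P. aeruginosa MvaT carrying an N-terminal glutathione S-transferase fusion.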

Sequence	PBM 8-mer E-score
CAATAACC	0.223
TCCATCAA	-0.032
ACAATATA	0.425
GTAATTTA	0.388
AATAAATG	0.33
AATTAAAC	0.382
ATATCGAG	0.208
AATAAAAC	0.341
CACTTATA	0.326
CAATAATG	0.322
AACAATAT	0.362
GAATTATA	0.374
TGGCGACA	-0.132
GGTTATTA	0.285
CATTACAA	0.166
AGTTTAAC	0.244
ATGACATG	-0.0134
CGCAAGTA	0.195
TCCAGGCA	-0.215
AATATGAT	0.345
AAGATATA	0.419
GATAAAAA	0.273
CTTATATC	0.184
AACTTTAA	0.385
GCCTAATA	0.133

Sequence	PBM 8-mer E-score
GATAATTA	0.419
ATTTTTTC	0.132
GAGGAATC	-0.0683
AACTTACA	0.33
AATTCTAC	0.188
TAGTTAGA	0.178
GTATTACA	0.224
AAACAATC	0.06
AGCTCGAG	-0.0655
ATATAGTG	0.329
AAATTACT	0.308
ATTTAATG	0.376
ATTATAAC	0.415
ATAAACAT	0.342
ATTAAGAA	0.282
CATAATTA	0.421
CACTTATC	0.14
TTGGAAAA	0.114
ATAACTAC	0.272
TTAATGAA	0.393
GATTTACA	0.072
AACTATAC	0.227
ACTGGACG	-0.0771
CCTATTTC	0.0116
CGTCCAGA	-0.16

Sequence	PBM 8-mer E-score
ATTATCTA	0.269
ATCCGAGG	-0.119
ATCAGTGA	-0.0827
GGTATATA	0.355
AGGAGCAG	-0.32
AAGATCGC	-0.0523
AAGCACAG	-0.107
CGATTAAA	0.218
CGATATAC	0.219
TAATAGGA	0.222
CAGTATAG	0.0504
GCGCCACC	-0.15
GGAATTAA	0.347
ATTAAACG	0.284
AAATAGGA	-0.0215
AACATACT	0.207
GGTAATTA	0.286
ATCTATTG	0.082
CGCGTCCC	-0.132
ACGTTAGC	-0.113
GATCTGAC	-0.0641
TCCCACAA	0.0216
AATATAGA	0.365
AGATAACG	0.0641
ACTTCTGC	0.0207

Sequence	PBM 8-mer E-score
CAATATGA	0.244
ATTAGCAC	0.0511
ACTTATCA	0.196
TAAACTGA	0.205
ATGCATAG	-0.0132
AAGTTCCA	0.2
ATATATAC	0.464
ATTTATGG	0.204
CTTCATTA	0.338
ATATAACC	0.37
CCTGATGC	-0.163
CATAAAAA	0.179
ATATTTTA	0.43
CGTCCAAC	-0.205
CAAAGATC	-0.0152
ATCTAGCA	0.152
AAGATATG	0.136
CAATCCAA	-0.0468
ATATAAAC	0.433
TCTATACA	0.136
CGTATATC	0.143
ACTATATA	0.452
CAGTAATA	0.273
AATTCGAC	-0.053
TGATCTAA	0.0137

Sequence	PBM 8-mer E-score
GAATATAC	0.298
CCGCCGGC	-0.321
CCTGGGCC	-0.238
AAAACATA	0.354
AATTCACA	0.206
TCTCATAA	0.0817
ATTGCACG	0.182
GATATTTA	0.326
ACTATACA	0.241
GCAATAGA	0.127
ATTCTTGA	0.0466
CGTGGATA	0.112
AGGGAGAG	-0.161
GACTATAA	0.316
GTTATAAA	0.345
GTATAATA	0.416
CCTATTAG	0.0715
GACTATTA	0.305
AAATAAGA	0.309
CTGTATAA	0.264
TATAATGA	0.373
AAAAATAG	0.0973
AAGCTCTA	-0.217
CTGTCCAC	-0.113
AGGGATGC	-0.182

Sequence	PBM 8-mer E-score
GTTAAATA	0.396
AACTTTCA	0.351
ATTTTATA	0.366
GCAGGACC	-0.179
GTATTAGA	0.267
AATATAAA	0.451
CATTATCA	0.169
CCTCGTGA	-0.253
CGCTGTAC	-0.228
CATTATAC	0.295
GCTCTCGA	-0.0844
CATATAGC	0.0736
GACCACCC	-0.296
GAGGACTC	-0.279
CAGTAGCC	-0.125
ATAATATC	0.437
GGGCCCTA	-0.218
AATGGGAT	0.138
CCAGATGG	-0.281
ATACTCAT	0.175
TGATTAAA	0.27
AAACATAT	0.361
ATAATTAC	0.378
GAGCAGGC	-0.379
ACAACTGA	0.0852

Sequence	PBM 8-mer E-score
GTATTAAC	0.39
ATTTCGTC	0.0525
GTAGGCAA	-0.171
CATTTAAG	0.287
ACCATATC	0.099
ATAAACTA	0.356
GCAATACA	0.0621
TCCTTCAA	-0.14
GCTAATGA	-0.138
AGTTATAC	0.393
GTGACCCA	-0.143
AGATTTAA	0.273
GAAATATA	0.408
GTACATTA	0.308
ACGTTAAA	0.256
CTTTAAAA	0.287
AAATAGTT	0.351
ACCTGCAC	-0.11
ACACCTCC	-0.0337
CCATTAAA	0.329
CCAACCGA	-0.0134
AGAGAAAT	0.134
GATATCTA	0.267
CGCACGTA	-0.1
CTCAATAA	0.307

Sequence	PBM 8-mer E-score
CAACAATA	0.289
TAAATAGA	0.291
AAAAGTTG	0.221
ACGCGGCG	-0.275
CTAGCCTA	-0.138
CCAATAAA	0.302
AGGAATGG	-0.0828
ACTTGGAC	0.0426
ATTATGTC	0.305
ATTCTTGC	0.0322
TAATTTAA	0.457
CATATACC	0.166
CCATCAAC	-0.145
ATAGTTTC	0.275
CTCTAATA	0.364
ATTTAAGG	0.101
AGGTCCTG	-0.144
GGCGGAAC	-0.146
CCTGGTTC	-0.254
GAGTAATA	0.287
CTATAGAA	0.103
ACATCCCA	-0.00783
AATCATAA	0.306
ATTATTCA	0.328
CGGCACAC	-0.0132

Sequence	PBM 8-mer E-score
AGATATTA	0.412
AGAATTAA	0.301
AGTTTTAT	0.351
TACGCACA	0.0888
AGTATAAA	0.381
CTATATAA	0.421
AGCTCCCG	-0.29
AGCATATA	0.383
CTTTTAAA	0.361
GACACACA	0.101
AAGTATTA	0.388
GGATTATA	0.32
AAAGTAAC	0.206
ATGTAATA	0.317
GATAATCC	0.175
ATGGGTAC	-0.0802
AAAAAGAG	0.0446
GAGCAAAC	-0.0867
CAATGTAA	0.236
ATTATCTC	0.157
AAATATGA	0.241
AAGATTAT	0.286
CAATAGTA	0.264
CTCCCTAC	-0.109
